This is an account of results in PubChem BioAssay (NCI).

Test systems include NCI-H23 lung; NCI-H226 lung; NCI-H322M lung; HOP-62 NSCLC; NCI-H460 lung; HOP-92 NSCLC; NCI-H522 lung; A549/ATCC NSCLC; 786-0 renal; COLO 205 colon; DU-145 prostate; K-562 leukemia; MALME-3M melanoma; MDA-MB-231 breast; RXF 393 renal; SF-268 CNS; SF-295 CNS; SF-539 CNS; UACC-257 melanoma; M14 melanoma.
What all share (experiment): NCI-60 one-dose screen, 48 h (100 = growth as untreated, 0 = no growth, -100 = all killed)
Common to all, as to settings: 10 µM unless noted

Each structure is given as a SMILES string. Compounds without any hit were thinned out: in the full panel of roughly 83,000, 20% have a hit.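 Assay: single dose, 48 h. Readout: percent growth (0 = no net growth; negative = cell death). Active: <10.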 Unmarked numbers belong to inactive results. The source made the active and inactive calls.

For the molecule `COc1cc(CNC(=O)C[C@H](C)CCC=C(C)C)ccc1OCc1cn(-c2ccc(Cl)c(Cl)c2)nn1`, the growth was 68.5% with NCI-H23 lung; 50.5% in the assay on NCI-H226 lung; 82.5% with NCI-H322M lung; 95.7% in the assay with HOP-62 NSCLC; 45.5% with NCI-H460 lung; 51.6% in the assay with HOP-92 NSCLC. For the same molecule, the growth in the assay with NCI-H522 lung was 61.5%; with A549/ATCC NSCLC it was 46.5%; in the assay on 786-0 renal, 80.4%; in the assay on COLO 205 colon, 53.6%; in the assay with DU-145 prostate it was 76.8%; in the assay on K-562 leukemia, 51.9%. Besides, the growth in the assay with MALME-3M melanoma is 77.4%; in the assay with MDA-MB-231 breast, 75.7%; in the assay with RXF 393 renal it was 74.8%; with SF-268 CNS it was 58.4%; in the assay on SF-295 CNS it was 80.5%; with SF-539 CNS it was 5.3% (active). Moreover, the results for the growth in the assay with UACC-257 melanoma and in the assay on M14 melanoma were 91% and 89%, respectively.

For `COc1c(B(O)O)cc(F)cc1-c1nc2ccc3[nH]ncc3c2c2c1COCC2`, the growth was 78.3% in the assay on NCI-H23 lung; 50.8% with NCI-H226 lung; 78.4% in the assay on NCI-H322M lung; 49.5% in the assay on HOP-62 NSCLC; 64.9% with NCI-H460 lung; 18.1% with HOP-92 NSCLC. Also, the growth in the assay on NCI-H522 lung was 14.5%; in the assay with A549/ATCC NSCLC, 92.5%; with 786-0 renal it was 46.1%; in the assay with COLO 205 colon, 38.1%; in the assay on DU-145 prostate, 73.5%; in the assay with K-562 leukemia it was 63.7%. In addition, the growth in the assay with MALME-3M melanoma is 126%; with MDA-MB-231 breast, 33.4%; with RXF 393 renal, -5.84% (active); in the assay with SF-268 CNS, 44.9%; in the assay with SF-295 CNS, 77.2%; in the assay with SF-539 CNS, 21.7%. Besides, the growth in the assay on UACC-257 melanoma was 97.5%; in the assay with M14 melanoma it was 114%.

Take `COc1c(F)ccc(C(=O)Nc2ccc3nc(NC(=O)C4CCCN(S(=O)(=O)c5ccc(C(C)(C)C)cc5)C4)sc3c2)c1F` (stereo not given): the growth with NCI-H23 lung was 66.6%; with NCI-H226 lung, 64.1%; in the assay on NCI-H322M lung it was 80.3%; in the assay with HOP-62 NSCLC it was 88.9%; in the assay with NCI-H460 lung, 57.3%; with HOP-92 NSCLC it was 6.58% (active). In addition, the growth is 66.7% in the assay with NCI-H522 lung; 64.1% in the assay with A549/ATCC NSCLC; 56% with 786-0 renal; 80.9% in the assay on COLO 205 colon; 79.5% with DU-145 prostate; 26.5% in the assay with K-562 leukemia. The growth in the assay with MALME-3M melanoma was 77.3%; with MDA-MB-231 breast it was 47%; with RXF 393 renal it was 14.9%; in the assay on SF-268 CNS it was 68.5%; in the assay on SF-295 CNS, 78.3%; in the assay with SF-539 CNS it was 74%. Also, the figures for the growth in the assay on UACC-257 melanoma and in the assay with M14 melanoma were 69.3% and 87.6%, respectively.

Consider `COc1ccc(-c2nc3ccccc3n2CC(=O)N=Nc2c(O)[nH]c3ccc(Br)cc23)cc1`, for which the growth in the assay on NCI-H23 lung is 78.8%; with NCI-H226 lung, 100%; in the assay with NCI-H322M lung it was 103%; in the assay with HOP-62 NSCLC, 69.8%; in the assay with NCI-H460 lung, 80.6%; with HOP-92 NSCLC it was 79.8%. The growth in the assay on NCI-H522 lung was 67.4%; in the assay on A549/ATCC NSCLC it was 98.2%; in the assay on 786-0 renal it was 97.3%; in the assay with COLO 205 colon it was 83%; with DU-145 prostate, 33.7%; in the assay with K-562 leukemia it was 35.3%. Also, the growth is 79.3% in the assay on MALME-3M melanoma; 57.5% in the assay on MDA-MB-231 breast; 64.3% in the assay on RXF 393 renal; 96% in the assay with SF-268 CNS; 81.1% with SF-295 CNS; 87.9% in the assay on SF-539 CNS. Besides, the growth in the assay with UACC-257 melanoma is 120%; in the assay with M14 melanoma, 77.4%.

Turning to `FC(F)(F)c1cc2c(Cl)ncnc2n1CCC1CCOCC1`, the growth in the assay on NCI-H23 lung is -14.4% (active); in the assay with NCI-H226 lung, 39%; in the assay on NCI-H322M lung it was -72.6% (active); in the assay with HOP-62 NSCLC it was 6.11% (active); in the assay on NCI-H460 lung, -68.8% (active); in the assay on HOP-92 NSCLC it was 71.5%. For the same molecule, the growth in the assay with NCI-H522 lung was -80% (active); in the assay with A549/ATCC NSCLC, 97.6%; in the assay on 786-0 renal, 87.7%; in the assay with COLO 205 colon it was 71.5%; in the assay on DU-145 prostate, -99.6% (active); in the assay with K-562 leukemia, -26.3% (active). For the same molecule, the growth in the assay with MALME-3M melanoma is 79.2%; in the assay on MDA-MB-231 breast, 0.4% (active); with RXF 393 renal it was 57.8%; in the assay on SF-268 CNS, -71.1% (active); with SF-295 CNS, 70.8%; in the assay with SF-539 CNS it was 70.8%. The growth with UACC-257 melanoma was 37.6%; with M14 melanoma, -83.5% (active).

Take `CS(=O)(=O)c1ccc(-n2nc(C(=O)NCc3ccccc3)cc2-c2ccc(Cl)cc2)cc1`: the growth in the assay with NCI-H23 lung was 89.9%; with NCI-H226 lung, 85%; with NCI-H322M lung it was 88.1%; with HOP-62 NSCLC, 106%; with NCI-H460 lung it was 71.2%; in the assay on HOP-92 NSCLC it was 88.1%. In addition, the growth in the assay with NCI-H522 lung is 58.7%; in the assay with A549/ATCC NSCLC it was 70%; in the assay on 786-0 renal, 71%; in the assay with COLO 205 colon, 107%; with DU-145 prostate it was 91.4%; in the assay with K-562 leukemia it was 49.4%. For the same molecule, the growth in the assay on MALME-3M melanoma is 112%; in the assay with MDA-MB-231 breast, 96.3%; in the assay on RXF 393 renal, 94.9%; in the assay on SF-268 CNS, 82.2%; in the assay with SF-295 CNS it was 73.6%; with SF-539 CNS, 99.4%. Moreover, the growth in the assay on UACC-257 melanoma is 98.9%; in the assay with M14 melanoma it was 93.9%.

In the case of `COc1cc(C2CC(c3ccc(C(F)(F)F)cc3)=Nc3c(N)nc(N)nc3N2)ccc1Oc1nc(Nc2ccc(F)cc2)nc(N(C)C)n1` (stereo not given), the growth is 82.2% in the assay on NCI-H23 lung; 58.6% in the assay with NCI-H226 lung; 90.8% in the assay on NCI-H322M lung; 81.2% in the assay on HOP-62 NSCLC; 13% with NCI-H460 lung; 33.3% in the assay on HOP-92 NSCLC. In addition, the growth in the assay on NCI-H522 lung was 30%; in the assay on A549/ATCC NSCLC, 45.9%; with 786-0 renal, 39.1%; in the assay on COLO 205 colon it was 39%; in the assay with DU-145 prostate, 59.9%; in the assay with K-562 leukemia, 7.52% (active). For the same molecule, the growth is 65.3% with MALME-3M melanoma; 29.5% in the assay with MDA-MB-231 breast; 3.99% (active) in the assay with RXF 393 renal; 53.3% in the assay on SF-268 CNS; 36.6% in the assay on SF-295 CNS; 51.4% in the assay on SF-539 CNS. Further, the growth with UACC-257 melanoma was 50.3%; in the assay with M14 melanoma, 28.2%.
